The campaign covered roughly 200,000 compounds. About 18,000 (9%) were called active. For the sample, actives were picked, then their nearest neighbours and some compounds at random. Unmarked numbers belong to inactive results. Rule as the data show it: active = inhibition above about 50%; inactive = the rest.

The test can be described thus: antileishmanial activity against promastigotes – primary screen (AID 1063).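 Also: promastigotes grown with compound for 44 hours at 28 °C.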 The note with it: Leishmania major promastigotes, resazurin fluorescence viability; at 10 µM; active compounds read high. (In general: Resazurin is reduced to fluorescent resorufin, in cell work by metabolically active cells.)
With `O=C(NCCCNc1ccc([N+](=O)[O-])cc1Cl)c1ccccc1F`, the inhibition is 11.1%.
As to `COc1ccc(-c2nn(-c3ccccc3)cc2CN2CCCO2)c(F)c1`, the inhibition is 13%.
Under `COc1cc(OC)c(C2=NOC(C(=O)Nc3c(C)n(C)n(-c4ccccc4)c3=O)C2)cc1Cl` (stereo not drawn) stands -5.3%.
`CCCCCCC(=O)Nc1nc(C)c(-c2csc(Nc3cccc(OC)c3)n2)s1`: the inhibition was 56.1% (active).
`CCOC(=O)c1ccccc1NS(=O)(=O)c1ccc(OC)cc1`: the inhibition is 2.32%.
In the case of `Cc1ccc(CN2CCN(Cc3ccc4ncccc4c3)CC2CCO)cc1` (stereo not drawn), the inhibition is 73.7% (active).
Turning to `CCc1c(C)nc2c(OC)cccc2c1Cl`, the inhibition is -3.45%.
As to `OC(CN=c1sc2ccccc2n1CC(O)COc1ccccc1)COc1ccccc1` (stereo not drawn), the inhibition was 63.1% (active).
In the case of `Cc1ccnc(Nc2nc3ccccc3s2)n1`, the inhibition is 11.8%.
`COc1cccc(NCCC(=O)c2cccc([N+](=O)[O-])c2)c1`: the inhibition was 85% (active).
Regarding `Cc1nnsc1C(=O)Nc1cccc(Cl)c1C`, the inhibition was -7.14%.
`CCOc1ccc(S(=O)(=O)N2CCCCCC2)c2ccccc12`: the inhibition was 14%.
For `COc1ccc(C(=O)Nc2cccc(S(C)(=O)=O)c2)cc1`, the inhibition was -0.33%.
In the case of `c1ccc2c(NCC3CCCO3)nc(-c3ccncc3)nc2c1` (stereo not drawn), the inhibition is 3.5%.
Consider `O=C(c1ccccc1)c1ccc(OCC(O)CN2CCCC2)cc1` (stereo not drawn), for which the inhibition was 31.6%.
As for `CC1COc2ccccc2N1S(=O)(=O)c1ccccc1` (stereo not drawn), the inhibition was 15.8%.
Under `O=C(c1ccc(-c2ccccc2)cc1)C1CCCN(C(=O)c2cncs2)C1` (stereo not drawn) stands 58.5% (active); under `COc1ccc(N(CC(=O)NC2CCCC2)C(=O)CS(=O)CC(=O)Nc2ccc3c(c2)OCO3)cc1` (stereo not drawn), -10.1%.
In the case of `COc1ccc(-c2nn(-c3ccccc3)cc2/C=N/Nc2ccccn2)cc1OC`, the inhibition was 27.8%.
In the case of `CC(=O)c1ccc(NC(=O)C(C)N(C)CC(=O)Nc2ccccc2Cl)cc1` (stereo not drawn), the inhibition was 12.8%.
The value for `O=Cc1cn(Cc2ccccc2)nc1-c1cccnc1` was -1.93%.
Regarding `Cc1ccccc1CN1C[C@@H]2C[C@@H](c3ccc4nsnc4c3)N3CCC[C@@]23C1=O`, the inhibition was 78.4% (active).
The value for `CCC1CO/C(=C(\C(=C(Cl)Cl)N2CCOCC2)[N+](=O)[O-])N1` (stereo not drawn) was -6.26%; that for `Cc1cc(Cl)ccc1OCCCC(=O)NCc1ccncc1` was -0.52%.
As to `Cc1ccc(NC(=O)CNCc2ccccn2)cc1S(=O)(=O)N(C)C`, the inhibition is 6.73%.
With `Cc1cccc2c1N(CCOc1ccccc1)C(=O)C2=O`, the inhibition is 4.82%.
Under `CC(C)(C)c1ccc(/C=C2\SC(=O)N=C2N)cc1` stands 33.6%; under `Brc1ccc2nc(N3CCCC3)sc2c1`, 17%; under `O=C(Nc1ccc2c(c1)CCC2)c1cccc(S(=O)(=O)Nc2ccccc2Cl)c1`, 95.5% (active).
Under `COc1ccc(/C=C/C(=O)c2ccc(OC)cc2O)cc1` stands 7.64%; under `Cc1ccccc1OCC(O)CN1CCN(c2ccccn2)CC1` (stereo not drawn), 3.89%; under `COc1ccc(-n2c(O)c(C=NCC(c3ccco3)N3CCCC3)c3ccccc3c2=O)cc1OC` (stereo not drawn), 2.68%.
As for `COC(=O)c1cc2n(n1)CCCNC2=O`, the inhibition was -4.96%.
For `Cc1noc(C)c1COc1ccc2ccc(=O)oc2c1`, the inhibition was -4.27%.
`CCOc1c(OC)cc(C2C(C#N)=C(N)Oc3n[nH]c(-c4ccncc4)c32)cc1OC` (stereo not drawn): the inhibition was 6.78%.
In the case of `Cc1ccc(C)c(NC(=O)CSc2nc3c(oc4ccccc43)c(=O)n2-c2ccccc2)c1`, the inhibition is 97.7% (active).
With `COCCCNC(=O)c1ccc2c(c1)ncn2-c1ccccc1OC`, the inhibition was -1.51%.
For the compound `Cc1ccc(OCC(=O)NNC(=S)NCc2ccccc2)cc1`, the inhibition was -2.06%.
`COCCn1nnnc1C(c1cc2ccc(OC)cc2[nH]c1=O)N1CCc2ccccc2C1` (stereo not drawn): the inhibition is 5.04%.
Turning to `O=C(Nc1ccc2c(c1)C(=O)OC2)Nc1cccc2ccccc12`, the inhibition was -3.46%.
As for `COCCNC(=S)N1CCC(NC(=O)C23CC4CC(CC(C4)C2)C3)CC1`, the inhibition is 73.8% (active).
On to `CCc1ccc(NC(=O)C(=O)N/N=C(\C)CC(=O)NCCOC)cc1`, for which the inhibition was -2.29%.
Regarding `C/C(CC(=O)Nc1ccc(C)cc1C)=N\NC(=O)C(C)C`, the inhibition was 13.4%.
Consider `CCN1/C(=C/c2ccc3ccc(C)cc3[n+]2CC)Sc2ccccc21`, for which the inhibition was 100% (active).
Under `N#C/C(=C\c1ccc(N2CCOCC2)o1)C(=O)N1CCOCC1` stands 39.9%; under `COC(=O)c1ccccc1NC(=O)c1ccccc1NS(C)(=O)=O`, -0.37%.
Take `CCOn1c(=O)c(=O)n(O)c2ccccc21`: the inhibition was -2.81%.
Take `CCOc1cc(NS(=O)(=O)c2ccc(OC)cc2)c(OCC)cc1NC(C)=O`: the inhibition is -2.08%.
As for `CCO[C@H]1OC(C(=O)Nc2ccccc2)=C[C@@H](C2CC2)[C@@H]1CCCO`, the inhibition was 1.1%.
Turning to `COc1cc(/C=N/Nc2ccc(C)cc2)cc(Br)c1O`, the inhibition was -20.7%.
Under `CCc1cccc2c(C=C(C#N)C#N)cn(CC(=O)N3CCCCC3)c12` stands 78% (active).
On to `COc1ccc(C2CC(c3ccc(C)cc3)Nc3nc(N)nn32)cc1` (stereo not drawn), for which the inhibition was 3.08%.
For `CNS(=O)(=O)c1cnccc1N1CCN(c2cccc(C)c2)CC1`, the inhibition is 8.07%.
Take `O=C(CCC(=O)OCc1ccc(Cl)cc1)Nc1ccccc1`: the inhibition was -2.39%.
On to `O=C(Nc1cccnc1)c1ccc(Cl)c([N+](=O)[O-])c1`, for which the inhibition was 1.22%.
Regarding `O=C(NCc1ccccn1)c1cc(Br)ccc1Cl`, the inhibition was 17.5%.
For `Cc1ccc(C)c(-n2nnnc2SCC(=O)c2c(N)n(C)c(=O)n(C)c2=O)c1`, the inhibition was -5.78%.
Turning to `CCc1c(C)nc2cc(-c3cccs3)[nH]n2c1=O`, the inhibition is 6.8%.
As to `CCOC(=O)c1ccc(NNC(C)=O)c([N+](=O)[O-])c1`, the inhibition is -5.16%.
Consider `CCn1c(COc2ccccc2)nnc1SCC(=O)NCc1ccco1`, for which the inhibition is -5.1%.
Turning to `COc1ccc(NC(=O)/C(Cl)=C(/Cl)S(=O)Cc2ccc(C)cc2)cn1` (stereo not drawn), the inhibition was 101% (active).
For `COc1ccc(-n2cnnc2SCC(=O)Nc2cccc([N+](=O)[O-])c2)cc1`, the inhibition was -9.51%.
The value for `CCS(=O)(=O)C1=NSC2=NC(=O)/C(=C\c3cc(C)n(-c4cccc(OC)c4)c3C)C(=N)N21` was -2.58%.

As usually defined, the inhibition is the change of the read-out against control, counted positive when it falls.

These data come from PubChem BioAssay AID1063 (University of Pittsburgh Molecular Library Screening Center, 2008).
